This is an account of results in PubChem BioAssay (EPA / NIEHS).

For test [1], the target named is Estrogen receptor (Homo sapiens) (UniProt P03372). Put plainly: NVS_NR_hER: NovaScreen (NVS) Nuclear Receptor Binding Assay for human Estrogen Receptor (ER) (AID 2283348). A digest of the protocol: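 Scintillation signal from bound radioligand was measured 18 hours after chemical addition to cell-free MCF7 protein extracts, with DMSO as baseline. Activity was scored as signal loss; compounds ran first at 25 uM in duplicate.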

A short description of test [2]: TOX21_p53_BLA_p2_viability: Viability Assessment in the Tox21 HCT-116 p53 Agonism Beta-lactamase Assay, Phase 2 (AID 2283591).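 Also: actives lower the ATP signal meaning cytotoxicity.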 The method, boiled down:
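Cytotoxicity readout: CellTiter-Glo ATP luminescence, 30 min at room temperature, after the beta-lactamase read. Cells were HCT116 exposed 16 h at 37C to compounds pin-transferred at 217-fold dilution from DMSO stocks.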

Test [3] has as its target Cellular tumor antigen p53 (Homo sapiens) (UniProt P04637). Put plainly: TOX21_p53_BLA_p3_ratio: Tox21 HCT-116 p53 Agonism Beta-lactamase Assay, Ratio, Phase 3 (AID 2283596). A digest of the protocol:
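HCT116 p53-bla cells (4000/well) given compound in DMSO (217-fold dilution) after 5 h, incubated 16 h at 37C. CCF4-AM substrate 2 h at room temperature; 460/530 nm emission ratio, gain fitted against DMSO.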

Test [4] in a line: TOX21_p53_BLA_p4_viability: Viability Assessment in the Tox21 HCT-116 p53 Agonism Beta-lactamase Assay, Phase 4 (AID 2283597).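 Also: hits lower the luminescence signal meaning cytotoxicity.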 The method, boiled down: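 Compound exposure of HCT116 cells lasts 16 h at 37C, 5% CO2, with DMSO stocks diluted 217-fold. Cellular ATP is then quantified by CellTiter-Glo luminescence after 30 min at room temperature.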
Test [5] in a line: TOX21_p53_BLA_p5_viability: Viability Assessment in the Tox21 HCT-116 p53 Agonism Beta-lactamase Assay, Phase 5 (AID 2283600). The method, boiled down:
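Counter-readout for cytotoxicity: ATP-dependent luminescence from CellTiter-Glo, read in the beta-lactamase wells after 30 min at RT, following a 16 h compound exposure at 37C.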

Test [6] addresses rat Oxytocin Receptor (OXT), Oxtr (gene 25342) (UniProt P70536). Put plainly: NVS_GPCR_rOXT: NovaScreen (NVS) G Protein-Coupled Receptor Assay for rat Oxytocin Receptor (OXT) (AID 2283330). A digest of the protocol:
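Radioligand displacement on rat uterine membranes, 1 h incubation, filter-based scintillation counting. Chemicals were screened in duplicate at 25 uM, and those passing threshold were retested in concentration-response up to 50 uM. Loss of binding was fitted versus DMSO.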

Test [7] addresses bovine Gamma-Aminobutyric Acid Type A Receptor BDZ, alpha 1 site (GABARa1), GABRA1 (gene 780973) (UniProt P08219). Put plainly: NVS_LGIC_bGABARa1: NovaScreen (NVS) Ligand-Gated Ion Channel Assay for bovine Gamma-Aminobutyric Acid Type A Receptor BDZ, alpha 1 site (GABARa1) (AID 2283321). A digest of the protocol: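 Radioligand competition binding on bovine cortical membranes, 0.75 h, filter-based scintillation counting. Primary single concentration 25 uM in duplicate; actives rerun in concentration-response to 50 uM max. Loss of signal fitted versus DMSO.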

In test [8] the target is Norway rat Vesicular Monoamine Transporter (VMAT2), neurotransmitter transporter, Slc18a2 (gene 25549) (UniProt Q01827). Put plainly: NVS_TR_rVMAT2: NovaScreen (NVS) Transporter Assay for Norway rat Vesicular Monoamine Transporter (VMAT2), neurotransmitter transporter (AID 2283376).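 Also: actives lower the bound radioligand signal below the DMSO level.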 The method, boiled down: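 Tissue: rat forebrain extract. Format: competitive radioligand binding, cell-free. Timepoint: 1 h. Readout: filter radiodetection/scintillation. Screen: 25 uM in duplicate, then concentration series for actives. Baseline: DMSO.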

In test [9] the target is Cellular tumor antigen p53 (Homo sapiens) (UniProt P04637). Put plainly: TOX21_p53_BLA_p2_ratio: Tox21 HCT-116 p53 Agonism Beta-lactamase Assay, Ratio, Phase 2 (AID 2283592). A digest of the protocol: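 An inducible beta-lactamase reporter in HCT116 cells signals p53 pathway activation. After 16 h chemical exposure at 37C, cells load CCF4-AM substrate for 2 h at room temperature; activity is the cleaved/uncleaved emission ratio relative to DMSO.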

Test [10] can be described thus: TOX21_p53_BLA_p3_viability: Viability Assessment in the Tox21 HCT-116 p53 Agonism Beta-lactamase Assay, Phase 3 (AID 2283593).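 Also: cells exposed to compound for 16 h before reading.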 The method, boiled down: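 Cellular ATP was quantified by CellTiter-Glo luminescence, read after 30 min at room temperature. Beforehand, HCT116 cells (4000/well) received compound 5 h post-seeding, 217-fold diluted from DMSO, then incubated 16 h at 37C.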

Test [11] addresses Cellular tumor antigen p53 (Homo sapiens) (UniProt P04637). Put plainly: TOX21_p53_BLA_p5_ratio: Tox21 HCT-116 p53 Agonism Beta-lactamase Assay, Ratio, Phase 5 (AID 2283599). A digest of the protocol:
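Beta-lactamase reporter ratio (blue 460 nm over green 530 nm, 405 nm excitation) after 2 h CCF4-AM loading, in HCT-116 cells exposed 16 h at 37 C to compounds pinned at 217-fold dilution. Increases relative to DMSO baseline scored.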

Test [12] has the same target. Put plainly: TOX21_p53_BLA_p4_ratio: Tox21 HCT-116 p53 Agonism Beta-lactamase Assay, Ratio, Phase 4 (AID 2283601). The method, boiled down: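 Signal is the blue/green (460nm/530nm) ratio of cleaved versus uncleaved CCF4-AM substrate, read after 2 h substrate loading. Cells were HCT116 carrying the p53-responsive beta-lactamase reporter, dosed 16 h at 37C, 5% CO2; CellTiter-Glo measured in parallel.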

Values joined by “and” are separate entries in the source; they are usually repeats but may differ in a detail not shown here. Equal values may be shown once. Results filed as inconclusive are left out. The source holds several records for some structures; these can differ, active in one and inactive in another. Active and inactive are the calls of the source. The calls were made as follows: active = hit-call score of the fitted dose curve at least 0.9, where 1 is the maximum; inconclusive = response in the unintended direction; inactive = score below 0.9.

Sequence of Cellular tumor antigen p53 (Homo sapiens) (P04637 whole entry, looked up): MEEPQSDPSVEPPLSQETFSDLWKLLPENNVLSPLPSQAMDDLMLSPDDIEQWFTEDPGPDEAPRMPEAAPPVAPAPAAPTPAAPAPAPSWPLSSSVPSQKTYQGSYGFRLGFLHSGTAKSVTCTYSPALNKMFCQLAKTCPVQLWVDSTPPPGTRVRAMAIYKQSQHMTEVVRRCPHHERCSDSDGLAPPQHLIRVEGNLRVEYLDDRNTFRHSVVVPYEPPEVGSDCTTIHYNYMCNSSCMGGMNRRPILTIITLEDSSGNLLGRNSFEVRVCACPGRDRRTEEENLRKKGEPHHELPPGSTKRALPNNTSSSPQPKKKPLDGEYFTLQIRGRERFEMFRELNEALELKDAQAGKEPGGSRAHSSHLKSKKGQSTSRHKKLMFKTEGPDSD
Sequence of Estrogen receptor (Homo sapiens) (P03372 whole entry, looked up): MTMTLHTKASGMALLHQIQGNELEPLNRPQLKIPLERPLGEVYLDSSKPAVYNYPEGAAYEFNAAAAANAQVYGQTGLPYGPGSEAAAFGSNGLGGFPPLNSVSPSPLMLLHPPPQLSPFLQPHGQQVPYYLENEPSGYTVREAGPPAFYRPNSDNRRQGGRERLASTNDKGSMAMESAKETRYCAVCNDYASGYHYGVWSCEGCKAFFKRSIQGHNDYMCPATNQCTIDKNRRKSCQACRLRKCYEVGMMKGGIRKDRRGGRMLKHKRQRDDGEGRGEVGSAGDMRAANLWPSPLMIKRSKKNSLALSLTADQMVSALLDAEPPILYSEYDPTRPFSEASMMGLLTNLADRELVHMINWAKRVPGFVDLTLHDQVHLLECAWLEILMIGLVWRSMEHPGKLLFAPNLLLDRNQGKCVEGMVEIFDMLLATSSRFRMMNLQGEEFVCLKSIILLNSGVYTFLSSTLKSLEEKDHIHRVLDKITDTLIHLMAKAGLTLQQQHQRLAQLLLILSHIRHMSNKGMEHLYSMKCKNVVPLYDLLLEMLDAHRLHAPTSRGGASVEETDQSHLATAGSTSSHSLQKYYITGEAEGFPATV
Sequence of Norway rat Vesicular Monoamine Transporter (VMAT2), neurotransmitter transporter, Slc18a2 (gene 25549) (Q01827 whole entry, looked up): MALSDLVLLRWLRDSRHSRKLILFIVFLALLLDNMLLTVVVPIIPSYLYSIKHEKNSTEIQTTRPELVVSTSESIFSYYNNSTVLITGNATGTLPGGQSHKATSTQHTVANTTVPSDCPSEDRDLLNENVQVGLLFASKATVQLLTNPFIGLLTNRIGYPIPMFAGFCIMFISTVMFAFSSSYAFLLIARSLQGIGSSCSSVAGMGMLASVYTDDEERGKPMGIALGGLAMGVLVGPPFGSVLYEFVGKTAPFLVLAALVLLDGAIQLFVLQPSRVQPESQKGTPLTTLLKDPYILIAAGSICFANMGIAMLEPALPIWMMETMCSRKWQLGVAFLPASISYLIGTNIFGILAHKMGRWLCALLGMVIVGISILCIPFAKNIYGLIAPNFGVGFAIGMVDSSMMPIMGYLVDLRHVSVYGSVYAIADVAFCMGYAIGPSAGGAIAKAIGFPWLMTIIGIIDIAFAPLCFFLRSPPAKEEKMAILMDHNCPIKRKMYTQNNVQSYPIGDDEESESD
Sequence of rat Oxytocin Receptor (OXT), Oxtr (gene 25342) (P70536 whole entry, looked up): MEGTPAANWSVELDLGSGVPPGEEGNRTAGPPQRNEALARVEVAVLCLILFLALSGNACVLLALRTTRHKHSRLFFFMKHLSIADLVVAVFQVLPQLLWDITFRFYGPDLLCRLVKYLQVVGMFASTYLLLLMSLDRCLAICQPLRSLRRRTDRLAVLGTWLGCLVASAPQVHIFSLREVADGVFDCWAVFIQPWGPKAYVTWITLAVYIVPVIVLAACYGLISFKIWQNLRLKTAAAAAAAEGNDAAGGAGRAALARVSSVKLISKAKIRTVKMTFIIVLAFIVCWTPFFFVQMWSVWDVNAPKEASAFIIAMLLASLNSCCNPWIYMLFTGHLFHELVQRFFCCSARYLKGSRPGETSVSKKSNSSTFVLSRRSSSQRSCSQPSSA
Sequence of bovine Gamma-Aminobutyric Acid Type A Receptor BDZ, alpha 1 site (GABARa1), GABRA1 (gene 780973) (P08219 whole entry, looked up): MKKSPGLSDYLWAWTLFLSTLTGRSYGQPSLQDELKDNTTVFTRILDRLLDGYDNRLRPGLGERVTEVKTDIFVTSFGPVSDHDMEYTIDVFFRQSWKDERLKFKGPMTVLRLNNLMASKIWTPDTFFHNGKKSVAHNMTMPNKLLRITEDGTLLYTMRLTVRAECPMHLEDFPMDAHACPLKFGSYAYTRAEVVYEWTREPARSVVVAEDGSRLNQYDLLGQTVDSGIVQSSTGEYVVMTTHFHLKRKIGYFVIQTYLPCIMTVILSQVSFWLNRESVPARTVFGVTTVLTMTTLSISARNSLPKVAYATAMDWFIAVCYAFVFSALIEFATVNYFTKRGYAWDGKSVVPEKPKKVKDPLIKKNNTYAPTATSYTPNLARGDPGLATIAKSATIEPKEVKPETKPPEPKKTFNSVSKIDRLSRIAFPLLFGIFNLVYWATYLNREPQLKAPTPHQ

Regarding `c1coc(-c2nc3ccccc3[nH]2)c1`, the result in test [1], in test [2], in test [3], in [4] and in test [5] was inactive.

As to `CCOP(=O)(Sc1ccccc1)Sc1ccccc1`, the molecule was called inactive in [1].

Turning to `C=CC(=O)OCCCCO`, the molecule was called inactive in [1].

Turning to `NC(N)=O`, in test [6], the call was inactive.

Turning to `CCCCc1ccc2c(n1)[C@@H](c1ccc(OC)cc1C[C@H](C)C(=O)O)[C@H](C(=O)O)[C@H]2c1ccc2c(c1)OCO2`, the molecule was classed as inactive in test [7].

With `CC(C)CCCCCCOC(=O)c1ccc(C(=O)OCCCCCCC(C)C)c(C(=O)OCCCCCCC(C)C)c1`, the molecule was classed as inactive in [8].

In general, AC50 refers to the midpoint of the concentration-response curve, whichever way the signal moves. Take `Oc1cc(Cl)c(Cl)c(Cl)c1Cl`: the call in test [2] and in test [4] was inactive. Besides, the AC50 in [9] is 5.97 µM (active); in test [10], 22.3 µM (active); in test [3], 6.58 µM (active); in test [11] it was 7.24 µM (active).

Consider `Oc1cc[c]([Hg][Cl])cc1`, for which the AC50 was 20.9 µM (active) and 10.7 µM (active) in [2]; 13.9 µM (active) in test [9]; 41.6 µM (active) and 18.9 µM (active) in test [10]; 30.1 µM (active) and 35.2 µM (active) in [3]; 20.4 µM (active) and 9.85 µM (active) in test [4]; 39.2 µM (active) and 17.4 µM (active) in [11]. The AC50 in test [5] was 25.3 µM (active) and 10.5 µM (active); in test [12], 41 µM (active) and 19.2 µM (active). Further, the result in test [9] was inactive.

With `Nc1ccc([As](=O)(O)O)cc1`, the result in test [2], in test [9], in test [3], in [4], in test [11] and in test [5] was inactive. The result in [12] was inactive. The values for the AC50 in test [9] and in test [12] were 35.1 µM (active) and 42.1 µM (active), respectively.

Consider `ClC1=C(Cl)C2(Cl)C(CBr)CC1(Cl)C2(Cl)Cl` (centres undefined), for which the AC50 in [2] is 73.5 µM (active); in [10], 63.4 µM (active) and 20.2 µM (active); in test [5], 36.3 µM (active). For the same molecule, the result in test [2], in [9], in [3], in test [4], in test [11] and in [5] was inactive. Besides, the result in [12] was inactive.
